This is an account of results in PubChem BioAssay (NCI).

Assay [1] is described as follows: NCI Yeast Anticancer Drug Screen. Data for the rad50 strain (AID 155).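 Also: 0% = growth of vehicle-only cultures of the same strain.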 As to conditions: S. cerevisiae rad50 strain growth inhibition, active compounds read high. A digest of the protocol: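 Relative growth inhibition (compound vs vehicle) was measured in yeast with a defined repair-gene alteration.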
Assay [2] is described as follows: NCI Yeast Anticancer Drug Screen. Data for the mec2-1 strain (AID 157). As to conditions: S. cerevisiae mec2-1 strain, active compounds read high. An outline of the steps:
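Each compound was tested on mec2-1 yeast, a strain altered in DNA damage repair or cell cycle control. Growth inhibition is reported relative to vehicle.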

The nature of assay [3]: NCI Yeast Anticancer Drug Screen. Data for the sgs1 mgt1 strain (AID 161).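 Also: 0% = growth of cultures given vehicle only.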 As to conditions: S. cerevisiae sgs1 mgt1 strain, active compounds read high. An outline of the steps:
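Mutant yeast exposed to compound; growth scored against vehicle-only wells.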

A short description of assay [4]: NCI Yeast Anticancer Drug Screen. Data for the cln2 rad14 strain (AID 165).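 Also: 0% = growth equal to vehicle treated cultures.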 As to conditions: S. cerevisiae cln2 rad14 strain, active compounds read high. An outline of the steps: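 Test compounds were added to cln2 rad14 yeast cultures; inhibition of growth was then determined by comparison with vehicle treatment.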
Assay [5] is described as follows: NCI Yeast Anticancer Drug Screen. Data for the bub3 strain (AID 167). As to conditions: S. cerevisiae bub3 mutant strain, active compounds read high. A digest of the protocol: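 Screening used yeast with an engineered genetic alteration affecting cell cycle control. Compound-exposed cultures were compared with vehicle cultures, and reduced growth was taken as inhibition.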

Assay [6] is described as follows: NCI Yeast Anticancer Drug Screen. Data for the mlh1 rad18 strain (AID 175). As to conditions: S. cerevisiae mlh1 rad18 strain growth inhibition, active compounds read high. An outline of the steps: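 Inhibition values reflect reduced growth of mutant yeast versus vehicle-treated controls following compound exposure; the mutations affect DNA damage repair.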
Where [7] appears, read: at 5.0 µM (retest, dose inferred, filed as 0.5).
Where [8] appears, read: at 50.0 µM (retest, dose inferred, filed as 5.0).

About 79,000 compounds went through this panel and 15% of them were active in at least one assay; those are over-represented in the sample as a whole. Unmarked numbers belong to inactive results. Active and inactive are the calls of the source. Rule as the data show it: active = growth inhibition above about 70%; inactive = the rest.

Consider `CN/N=C(\C)C(CN1CCCCC1)C(C1=C(O)c2ccccc2OC1)c1ccccc1` (stereo not given), for which the growth inhibition in assay [1] (setting [7]) was 25%; in assay [1] (setting [8]), 25%; in assay [1] (at 50.0 µM), 69.8%; in assay [2] (setting [7]) it was 25%; in assay [2] (setting [8]), 25%; in assay [2] (at 50.0 µM) it was 57.6%. The growth inhibition was 9% in assay [3] (setting [7]); 9% in assay [3] (setting [8]); 78.7% (active) in assay [3] (at 50.0 µM); -1% in assay [4] (setting [7]); -1% in assay [4] (setting [8]); 66.7% in assay [4] (at 50.0 µM). Moreover, the growth inhibition in assay [5] (setting [7]) is 10%; in assay [5] (setting [8]) it was 10%; in assay [5] (at 50.0 µM), 67.7%; in assay [6] (setting [7]), 25%; in assay [6] (setting [8]) it was 25%; in assay [6] (at 50.0 µM), 72% (active).
In the case of `CSc1ccc(C(=O)C(=O)c2ccc(SC)s2)s1`, the growth inhibition was 14% in assay [1] (setting [7]); 11% in assay [1] (setting [8]); 26.6% in assay [1] (at 50.0 µM); -15% in assay [2] (setting [7]); -8% in assay [2] (setting [8]); 39.5% in assay [2] (at 50.0 µM). The growth inhibition is 14% in assay [3] (setting [7]); 14% in assay [3] (setting [8]); 73.8% (active) in assay [3] (at 50.0 µM); 0% in assay [4] (setting [7]); 37% in assay [4] (setting [8]); 76.7% (active) in assay [4] (at 50.0 µM). For the same molecule, the growth inhibition in assay [5] (setting [7]) is -2%; in assay [5] (setting [8]) it was 9%; in assay [5] (at 50.0 µM), 48.7%; in assay [6] (setting [7]), 4%; in assay [6] (setting [8]) it was 2%; in assay [6] (at 50.0 µM), -1.7%.
Consider `O=C1c2ccccc2C(=O)c2c(NCCNCCO)ccc(O)c21`, for which the growth inhibition in assay [1] (setting [7]) is 37%; in assay [1] (setting [8]) it was 93% (active); in assay [1] (at 50.0 µM), 85% (active); in assay [2] (setting [7]), 19%; in assay [2] (setting [8]), 94% (active); in assay [2] (at 50.0 µM), 84.7% (active). Moreover, the growth inhibition was 51% in assay [3] (setting [7]); 91% (active) in assay [3] (setting [8]); 86.5% (active) in assay [3] (at 50.0 µM); 53% in assay [4] (setting [7]); 60% in assay [4] (setting [8]); 49.7% in assay [4] (at 50.0 µM). Further, the growth inhibition is 44% in assay [5] (setting [7]); 86% (active) in assay [5] (setting [8]); 85.3% (active) in assay [5] (at 50.0 µM); 24% in assay [6] (setting [7]); 88% (active) in assay [6] (setting [8]); 85.8% (active) in assay [6] (at 50.0 µM).
With `Nc1nc(N)c2nc(CNc3ccc(C(=O)NC(CCC(=O)O)C(=O)O)cc3)ccc2n1` (stereo not given), the growth inhibition in assay [1] (setting [7]) was -2%; in assay [1] (setting [8]) it was -5%; in assay [1] (at 50.0 µM), 16.3%; in assay [2] (setting [7]) it was -25%; in assay [2] (setting [8]), 11%; in assay [2] (at 50.0 µM) it was 64.2%. For the same molecule, the growth inhibition in assay [3] (setting [7]) was 18%; in assay [3] (setting [8]), 16%; in assay [3] (at 50.0 µM), 0.1%; in assay [4] (setting [7]), 9%; in assay [4] (setting [8]), 21%; in assay [4] (at 50.0 µM), -5.8%. Also, the growth inhibition in assay [5] (setting [7]) was 7%; in assay [5] (setting [8]) it was 3%; in assay [5] (at 50.0 µM) it was -38.9%; in assay [6] (setting [7]), -8%; in assay [6] (setting [8]) it was 8%; in assay [6] (at 50.0 µM), -20.7%.
Turning to `C/C(=N\NC(=S)N1CCCCCC1)c1ccccn1`, the growth inhibition in assay [1] (setting [7]) is 88% (active); in assay [1] (setting [8]), 99% (active); in assay [1] (at 50.0 µM) it was 91.5% (active); in assay [2] (setting [7]) it was 86% (active); in assay [2] (setting [8]) it was 99% (active); in assay [2] (at 50.0 µM), 92.6% (active). Moreover, the growth inhibition was 77% (active) in assay [3] (setting [7]); 99% (active) in assay [3] (setting [8]); 92.3% (active) in assay [3] (at 50.0 µM); 67% in assay [4] (setting [7]); 98% (active) in assay [4] (setting [8]); 89.7% (active) in assay [4] (at 50.0 µM). Moreover, the growth inhibition in assay [5] (setting [7]) was 87% (active); in assay [5] (setting [8]) it was 99% (active); in assay [5] (at 50.0 µM), 92.1% (active); in assay [6] (setting [7]), 90% (active); in assay [6] (setting [8]), 98% (active); in assay [6] (at 50.0 µM), 92% (active).
